From the supplement of paper PMC10681739
Whole data set: some 2,700 sequences, median “arbitrary fluorescence units” near 4,100, cut for the highest 2% near 54,000. Many of the other results were omitted from the sample, so the highest values are more common in it than they were.

The sequences below were run against T1, ETS1 (UniProt P14921) (assay: ETS1 binding intensity (PBM fluorescence) (arbitrary fluorescence units); higher = stronger binding). Settings: ETS1 concentration 10 nM.
T1 sequence: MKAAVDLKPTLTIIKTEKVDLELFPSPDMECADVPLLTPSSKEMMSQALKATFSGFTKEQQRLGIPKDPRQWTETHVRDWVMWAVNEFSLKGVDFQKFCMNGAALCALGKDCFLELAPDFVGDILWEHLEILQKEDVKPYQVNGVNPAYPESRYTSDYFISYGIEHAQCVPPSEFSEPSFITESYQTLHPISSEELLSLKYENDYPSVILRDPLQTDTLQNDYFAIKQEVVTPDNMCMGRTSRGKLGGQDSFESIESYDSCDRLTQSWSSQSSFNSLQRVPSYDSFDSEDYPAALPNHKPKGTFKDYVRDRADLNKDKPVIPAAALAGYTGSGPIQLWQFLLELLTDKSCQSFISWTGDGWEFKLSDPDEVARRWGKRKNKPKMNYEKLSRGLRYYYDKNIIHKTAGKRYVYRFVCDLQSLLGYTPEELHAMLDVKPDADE
Protocol: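 gcPBM on wild-type 36-bp genomic probes with two neighbouring ETS1 sites (4-24 bp apart). Recombinant human ETS1 (10 nM) was detected with anti-ETS1 antibody fluorescence. Values are medians over 3 replicate spots. The probes sit in constant array flanks that are not printed.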

Sequence | ETS1 binding intensity
GCAACTTCCGCCCTGAGAAGGGTGGGGCTTCCGTCT | 63000
CTGATAGGGGAAGTGGGAGTTGACAGGATGGTTTAA | 424
CCAAGCTGGTTTCCTCTCCGGTTTCCTCCGGGGTGG | 3800
TATGTATTTCCTTATTGCAAAGGGCGGAAACGTGTA | 3980
CCGGGAGCTCCGGATGCAGACAGGAAGTGGGCAGGG | 9950
GGCAAAAACCCACATCCTCTTCCGCTGGCTCCACCT | 8480
CCTCAGGATGGCATCAGCCTGTGACCACTTCCTGTG | 2200
TCAATTTCTCATTTCCCTGGAGGAAGCCCATAAAGT | 217
AGCACTTCCTGTTTGATCTCTATGATCCATCCTGTT | 106000
AGCCCCACCATTTCCTGTGACTTCCTGGAGCCTGGC | 25600
CAACTTGTCGGAGCGGAACTTCCGGCGTCCTCCCTG | 22800
CACCCATTTTCACTTCCGCTTCCGGTTGTCACAGGC | 26500
GCCCTTCCGGTTATTTCCCTTCCTGTTTGTCTGCCT | 48700
GCGCCTGATTCACTTCCCTCTTCCGCTCTGAGGCGT | 4680
TGGTAACAGGCATTTCCGGTTTCCGGCCGGCTCCCT | 61800
CAACAGGAAATACATACCTGTCCTGAGAGGAAGCAC | 7320
CGCGCCGGGTGTTTCCGCTACTTCCCTGCGGCGGGG | 7930
CAAGCGATTCTTCCGCCTCAACTTCCTGAGTAGCTG | 5800
CGCTGCTTCCGGGTCTCGGCAAGCACTTCCGGGGTG | 30400
CGTCCCACATCCGCCGACACGCCCCTTCCGGCCTAA | 20000
ATTTGAAGAGCCAGGAAGGAGGAAATGCAGAGTGCA | 287
GCCTCACTTCCTGTGTTCAAGTGACAGGATGTGACA | 70700
AGCAGGAAGGACCTCAGTCCTCCAGTGCGGATGCTG | 207
ACAACTTCCGGCTGTAAAGATGGCGGCTTCCTAGTG | 96400
ATGTAAAGAGGAAGTGACTCATTCTTCCTGGTGGTG | 3720
AAAGCGCATTGCGGATGGCAATTCCGGTGCGTCATT | 732
GCCCCACTTCCCTCCCGCGGTCACACTTCCGGCGGC | 12500

Sequence | ETS1 binding intensity
GGTGCTCACGGATGCTACGCTTGTTCCTGTCTCCTC | 370
GAGGCGCTTCCTCAGTTGGACTCCACTTCCTCTCCG | 4590
GCGCCGGAAGCAGAGACGCGTTTCGGGAGGAAGGTG | 3580
CGGGCACTTCCGGCGCGAACCGCTACTTCCGGTGCG | 95900
TATAAAACCATTTCCTTCTCTGGGAAATGAGATGTC | 3370
TCCACTTCCGGGTCCGGGACACCGCCCGGATCTTGC | 64200
GGGTGCTTCCGGGGCAGCGCGCGCCACTTCCGACCT | 33500
CTCTAGGTCTAACATCCCTCGGAAGTTCGTGCAGCG | 175
CAACGGCAGCTTCCTGCGGCGCCGGAAACGCTTCAA | 12100
TCCTCCTCACTTCCGCCGGAGCGGAAACGGTGAGGA | 31200
AGCATTCCACTTCCTGTCTTGATTCCTGTATTAGAG | 62700
TCCTGCCTCAGGATGCCGGGGGAGGAAGAGGAGCGG | 258
AACGTCCAGGAGGAAGTCAATTTCCTGGCCCTCAAT | 5100
GCCGCGGCGGAAGAGGCTCGGGGAGGAAGTTATTTG | 1880
CCTACAATTCCTGTTTTGGAGACCGCTTCCGGCAGC | 3700
TTATTCTGTTTCCGGCAGTTTTACTTCCGTTTGTTT | 15900
CTCTTGGCAACATCCGGTCACATCCCCTCCGCTATT | 60900
TTCACCCCACCACTTCCTCATCCTGATCTCAGCTCA | 2880
CACCACTTCCTGTTTCTGAGTCATCAGGAAGGTAAT | 58900
AGGCAGGAAGTACCGCCTGATGCTCAGCTTCCGCTG | 9880
GGGGCCACTTCCCGGGGCCAGGCAGGAAGCCCGCCC | 3870
CAAACACATCCTGTTTGCACTTGACTTCCTGTTTTG | 37400
CGGGCGGAAAGGGAGCTAGAGCATTCTGGGAAATGG | 178
GACAGGAAGGCTACAGGCTGCCTGTGGCTTCCGTGT | 386
TGTAGGAGCTTCCTTGCAGCCTCAGGATGCCGAATT | 517
CAACCGAAAACATCCCGTGCCGGAAGCGCGTCATCG | 4780
CGGACCGGAAGTTGGGGTGACGCAATTTCCGGCGCG | 54200

Sequence | ETS1 binding intensity
TTCCTCAGGGAAGTTCGGGTGAGAGGAAGTGCCTGC | 228
CCCCACATCCGGTGCGGCGACGCCACTTCCGCCCAC | 78100
AAGACTTCTACTTCCGGAGACTTCCTCATGCCATGC | 33400
TGAAACAGGAAGTCAGCTTCACAGCAGGAAGCAGAC | 16400
CATTTACCACTTCCTGAGGTCATTTCCTGTTTTCTT | 25800
GGGGCCGGAAGCTTTCGGATAACAACTTCCGCTCGG | 20100
TCCTCTTTCCGTTGTGAGCACCCTGCATCCTGGTGG | 3800
TTCCGACCGGAAGTGAGAAGAGGAGGAAGTTGGCTG | 64200
AGACTTCCGTTCTGGCTCTCACTCTAGTTTCCTGGT | 67500
ACTGCCTTCCTGGCCTGGTGGTGAGAGGAAGTCGGG | 2260
GGGCCTAGGAAATGCCGCACTACAACTTCCGTCGGG | 992
GCGCTTCCGGGACGCAGGAGGCATCTGCATCCGGGG | 29000
AGAATGAGCTGCAGGAAGGCGGAAGCACTAGCGTGC | 421
GACGGACACCCGTTTCCGCTTCCGGGTCACGCTTCT | 20900
TTCTTCACAAGCGGATGTCACTTCCTGCCTGTGACA | 17200
GAGAGGCAGGAAGAGAGCAGAGCCGGAAGCACAAGG | 2630
GGACAGGGACCGGATGGGAGGGGAAGTCGATGCTTG | 3430
CTTCCCTGGTAACATCCGGCATCCTGGGGCTGCCAA | 18800
GCCACCGCCCCTTCCGGGTCCGGAACGGCTCCAGCT | 7050
TTTTATTTCCGGTTCTGAGGACGCCGCGGAAGCGGG | 78400
ACCGCCCGGAAGTGACGCGCCCGCGCATCCGGCCAC | 19800
CGGGACAGGAAGTGTGGACAGGCTCCTTCCTGTTTG | 15000
TGTGATTTTCCATCCTGCCATTTCCTGGCACCCAGA | 4620
TTCCACTTCCGGTCTTACCCGGCTACTTCCGCTGCT | 147000
GGAAAGACGGCAGGAAATGGGGAAGTGGGAGGGAGA | 6220
GCGCTTCGGGCCCTTCCGGCTTCCCGGGCCTCCCGG | 8330
